In the supplement of paper PMC11732987, “Enantioselective OTUD7B fragment discovery through chemoproteomics screening and high-throughput optimisation” (Communications Chemistry, 2025):

How the values were obtained:
Assay in all cases: log2 ratio of Biotin-Ahx-Ub-VS probe labelling (fragment/DMSO); higher = less target engagement (more negative = stronger competition), active = hit call of the paper (q ≤ 0.05, log2 ratio ≤ -1)
Settings in all cases: compound concentration: 200 uM; treatment time: 3 h
[1] = target: USP34 (UniProt Q70CQ2)
Procedure, shortened: (§1)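 Values give the average log2 ratio of fragment to vehicle, assessed by unpaired t-test on global-median-normalised Spectronaut label-free quantities. Proteins needed ≥2 unique peptides. HEK293T lysate (495 µg per sample) was treated in triplicate with fragment at 200 µM or vehicle for 3 h and then with Biotin-Ahx-Ub-VS at 0.5 µM final for 1 h. Labelled DUBs were NeutrAvidin-enriched, digested and run by diaPASEF LC-MS/MS.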

[2] = target: T1, USP36 (UniProt Q9P275)
T1 sequence (whole entry): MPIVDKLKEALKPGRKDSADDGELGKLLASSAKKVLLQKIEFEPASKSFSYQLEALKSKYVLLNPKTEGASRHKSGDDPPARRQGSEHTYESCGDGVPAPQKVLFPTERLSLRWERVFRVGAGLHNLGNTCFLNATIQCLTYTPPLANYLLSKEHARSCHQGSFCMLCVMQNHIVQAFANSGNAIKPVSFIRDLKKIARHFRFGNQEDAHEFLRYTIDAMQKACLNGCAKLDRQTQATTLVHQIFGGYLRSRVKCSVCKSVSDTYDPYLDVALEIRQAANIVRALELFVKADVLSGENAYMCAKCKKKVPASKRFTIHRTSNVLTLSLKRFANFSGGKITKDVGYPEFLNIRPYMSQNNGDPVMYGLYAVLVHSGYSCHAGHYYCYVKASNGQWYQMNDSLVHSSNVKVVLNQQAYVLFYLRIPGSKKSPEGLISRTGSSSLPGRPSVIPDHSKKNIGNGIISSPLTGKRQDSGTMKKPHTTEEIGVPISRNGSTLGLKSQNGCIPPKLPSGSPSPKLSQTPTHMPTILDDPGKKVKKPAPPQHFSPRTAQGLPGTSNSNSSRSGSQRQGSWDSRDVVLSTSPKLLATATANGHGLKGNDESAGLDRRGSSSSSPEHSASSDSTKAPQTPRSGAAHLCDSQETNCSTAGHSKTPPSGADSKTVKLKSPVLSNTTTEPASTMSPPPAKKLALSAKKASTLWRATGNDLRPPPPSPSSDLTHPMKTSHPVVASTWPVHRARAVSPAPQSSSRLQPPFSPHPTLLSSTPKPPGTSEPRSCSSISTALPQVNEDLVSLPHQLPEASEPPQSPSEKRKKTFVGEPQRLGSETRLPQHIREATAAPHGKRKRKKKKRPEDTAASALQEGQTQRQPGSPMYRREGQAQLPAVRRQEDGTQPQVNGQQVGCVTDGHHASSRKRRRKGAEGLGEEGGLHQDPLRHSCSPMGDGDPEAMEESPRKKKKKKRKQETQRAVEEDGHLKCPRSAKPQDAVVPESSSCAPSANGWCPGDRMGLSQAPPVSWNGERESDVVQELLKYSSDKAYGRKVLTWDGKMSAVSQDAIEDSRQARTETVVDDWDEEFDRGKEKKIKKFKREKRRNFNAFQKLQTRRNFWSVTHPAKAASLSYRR
Procedure, shortened: as §1

[3] = target: T2, USP38 (UniProt Q8NB14)
T2 sequence (whole entry): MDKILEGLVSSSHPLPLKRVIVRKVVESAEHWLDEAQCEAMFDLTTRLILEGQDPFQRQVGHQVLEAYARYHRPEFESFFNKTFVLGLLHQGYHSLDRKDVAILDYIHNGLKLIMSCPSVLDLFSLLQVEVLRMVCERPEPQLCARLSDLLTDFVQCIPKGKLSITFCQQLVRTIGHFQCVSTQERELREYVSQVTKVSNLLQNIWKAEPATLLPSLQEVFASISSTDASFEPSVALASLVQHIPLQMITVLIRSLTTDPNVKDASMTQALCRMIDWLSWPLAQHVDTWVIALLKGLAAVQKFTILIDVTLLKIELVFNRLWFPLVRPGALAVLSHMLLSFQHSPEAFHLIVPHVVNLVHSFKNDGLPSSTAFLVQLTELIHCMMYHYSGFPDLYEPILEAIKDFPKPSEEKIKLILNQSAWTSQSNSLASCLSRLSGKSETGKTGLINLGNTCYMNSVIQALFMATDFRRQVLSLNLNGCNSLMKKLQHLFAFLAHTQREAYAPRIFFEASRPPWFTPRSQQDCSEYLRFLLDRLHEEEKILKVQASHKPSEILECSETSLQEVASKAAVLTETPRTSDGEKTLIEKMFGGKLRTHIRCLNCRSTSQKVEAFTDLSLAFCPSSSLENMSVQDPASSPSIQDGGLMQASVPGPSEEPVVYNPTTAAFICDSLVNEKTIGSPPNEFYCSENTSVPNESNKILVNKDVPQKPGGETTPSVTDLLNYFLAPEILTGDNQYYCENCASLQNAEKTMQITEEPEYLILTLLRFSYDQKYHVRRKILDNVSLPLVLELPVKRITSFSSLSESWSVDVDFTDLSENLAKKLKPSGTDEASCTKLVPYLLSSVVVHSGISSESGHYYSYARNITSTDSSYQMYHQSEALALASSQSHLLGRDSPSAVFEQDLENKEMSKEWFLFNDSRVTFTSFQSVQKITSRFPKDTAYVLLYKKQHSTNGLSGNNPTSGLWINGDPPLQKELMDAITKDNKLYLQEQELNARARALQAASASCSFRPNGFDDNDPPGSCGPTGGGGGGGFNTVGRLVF
Procedure, shortened: as §1

[4] = target: T3, USP39 (UniProt Q53GS9)
T3 sequence (whole entry): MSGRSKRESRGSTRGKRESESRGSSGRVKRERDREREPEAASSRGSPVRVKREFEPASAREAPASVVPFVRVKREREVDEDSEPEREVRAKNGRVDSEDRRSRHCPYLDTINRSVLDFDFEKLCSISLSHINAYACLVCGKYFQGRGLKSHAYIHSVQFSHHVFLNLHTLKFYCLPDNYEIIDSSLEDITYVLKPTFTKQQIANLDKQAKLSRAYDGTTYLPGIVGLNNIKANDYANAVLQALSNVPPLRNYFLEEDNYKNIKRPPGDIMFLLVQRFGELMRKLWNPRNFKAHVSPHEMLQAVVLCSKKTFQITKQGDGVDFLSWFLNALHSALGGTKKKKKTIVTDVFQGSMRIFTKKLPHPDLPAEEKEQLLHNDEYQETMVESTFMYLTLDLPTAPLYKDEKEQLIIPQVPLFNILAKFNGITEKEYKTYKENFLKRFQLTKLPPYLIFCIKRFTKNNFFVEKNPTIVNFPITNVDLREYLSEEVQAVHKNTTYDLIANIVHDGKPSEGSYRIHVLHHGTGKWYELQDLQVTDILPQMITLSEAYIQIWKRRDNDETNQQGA
Procedure, shortened: as §1

[5] = target: T4, USP4 (UniProt Q13107)
T4 sequence (whole entry): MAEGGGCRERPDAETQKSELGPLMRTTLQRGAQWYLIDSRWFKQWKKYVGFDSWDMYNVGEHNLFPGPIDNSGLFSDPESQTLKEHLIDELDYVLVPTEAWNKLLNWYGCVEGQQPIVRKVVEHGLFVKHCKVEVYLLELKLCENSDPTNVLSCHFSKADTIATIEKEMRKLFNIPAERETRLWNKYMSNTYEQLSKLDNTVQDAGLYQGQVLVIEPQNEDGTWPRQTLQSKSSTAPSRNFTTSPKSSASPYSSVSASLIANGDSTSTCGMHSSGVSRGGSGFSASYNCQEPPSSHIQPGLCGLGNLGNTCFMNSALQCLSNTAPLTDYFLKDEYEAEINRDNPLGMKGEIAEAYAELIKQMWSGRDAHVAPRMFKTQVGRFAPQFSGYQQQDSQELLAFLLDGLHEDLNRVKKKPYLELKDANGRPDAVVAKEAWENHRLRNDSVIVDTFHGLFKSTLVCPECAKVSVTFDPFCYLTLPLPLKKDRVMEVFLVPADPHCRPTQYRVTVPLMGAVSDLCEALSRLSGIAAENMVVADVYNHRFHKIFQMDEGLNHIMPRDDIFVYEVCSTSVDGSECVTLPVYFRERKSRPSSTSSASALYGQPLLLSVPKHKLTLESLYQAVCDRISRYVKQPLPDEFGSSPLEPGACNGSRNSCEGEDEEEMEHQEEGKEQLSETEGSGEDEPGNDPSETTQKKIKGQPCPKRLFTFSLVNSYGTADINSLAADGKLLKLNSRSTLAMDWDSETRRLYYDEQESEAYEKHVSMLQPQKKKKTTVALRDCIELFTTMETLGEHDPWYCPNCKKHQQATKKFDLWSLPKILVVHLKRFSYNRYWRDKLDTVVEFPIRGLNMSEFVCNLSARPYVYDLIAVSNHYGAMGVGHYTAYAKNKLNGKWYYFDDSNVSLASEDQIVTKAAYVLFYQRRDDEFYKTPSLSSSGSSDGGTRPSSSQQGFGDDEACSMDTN
Procedure, shortened: as §1

Measured: log2 ratio of Biotin-Ahx-Ub-VS probe labelling

USP34, sequence (Q70CQ2 whole entry, the tested form may be a part): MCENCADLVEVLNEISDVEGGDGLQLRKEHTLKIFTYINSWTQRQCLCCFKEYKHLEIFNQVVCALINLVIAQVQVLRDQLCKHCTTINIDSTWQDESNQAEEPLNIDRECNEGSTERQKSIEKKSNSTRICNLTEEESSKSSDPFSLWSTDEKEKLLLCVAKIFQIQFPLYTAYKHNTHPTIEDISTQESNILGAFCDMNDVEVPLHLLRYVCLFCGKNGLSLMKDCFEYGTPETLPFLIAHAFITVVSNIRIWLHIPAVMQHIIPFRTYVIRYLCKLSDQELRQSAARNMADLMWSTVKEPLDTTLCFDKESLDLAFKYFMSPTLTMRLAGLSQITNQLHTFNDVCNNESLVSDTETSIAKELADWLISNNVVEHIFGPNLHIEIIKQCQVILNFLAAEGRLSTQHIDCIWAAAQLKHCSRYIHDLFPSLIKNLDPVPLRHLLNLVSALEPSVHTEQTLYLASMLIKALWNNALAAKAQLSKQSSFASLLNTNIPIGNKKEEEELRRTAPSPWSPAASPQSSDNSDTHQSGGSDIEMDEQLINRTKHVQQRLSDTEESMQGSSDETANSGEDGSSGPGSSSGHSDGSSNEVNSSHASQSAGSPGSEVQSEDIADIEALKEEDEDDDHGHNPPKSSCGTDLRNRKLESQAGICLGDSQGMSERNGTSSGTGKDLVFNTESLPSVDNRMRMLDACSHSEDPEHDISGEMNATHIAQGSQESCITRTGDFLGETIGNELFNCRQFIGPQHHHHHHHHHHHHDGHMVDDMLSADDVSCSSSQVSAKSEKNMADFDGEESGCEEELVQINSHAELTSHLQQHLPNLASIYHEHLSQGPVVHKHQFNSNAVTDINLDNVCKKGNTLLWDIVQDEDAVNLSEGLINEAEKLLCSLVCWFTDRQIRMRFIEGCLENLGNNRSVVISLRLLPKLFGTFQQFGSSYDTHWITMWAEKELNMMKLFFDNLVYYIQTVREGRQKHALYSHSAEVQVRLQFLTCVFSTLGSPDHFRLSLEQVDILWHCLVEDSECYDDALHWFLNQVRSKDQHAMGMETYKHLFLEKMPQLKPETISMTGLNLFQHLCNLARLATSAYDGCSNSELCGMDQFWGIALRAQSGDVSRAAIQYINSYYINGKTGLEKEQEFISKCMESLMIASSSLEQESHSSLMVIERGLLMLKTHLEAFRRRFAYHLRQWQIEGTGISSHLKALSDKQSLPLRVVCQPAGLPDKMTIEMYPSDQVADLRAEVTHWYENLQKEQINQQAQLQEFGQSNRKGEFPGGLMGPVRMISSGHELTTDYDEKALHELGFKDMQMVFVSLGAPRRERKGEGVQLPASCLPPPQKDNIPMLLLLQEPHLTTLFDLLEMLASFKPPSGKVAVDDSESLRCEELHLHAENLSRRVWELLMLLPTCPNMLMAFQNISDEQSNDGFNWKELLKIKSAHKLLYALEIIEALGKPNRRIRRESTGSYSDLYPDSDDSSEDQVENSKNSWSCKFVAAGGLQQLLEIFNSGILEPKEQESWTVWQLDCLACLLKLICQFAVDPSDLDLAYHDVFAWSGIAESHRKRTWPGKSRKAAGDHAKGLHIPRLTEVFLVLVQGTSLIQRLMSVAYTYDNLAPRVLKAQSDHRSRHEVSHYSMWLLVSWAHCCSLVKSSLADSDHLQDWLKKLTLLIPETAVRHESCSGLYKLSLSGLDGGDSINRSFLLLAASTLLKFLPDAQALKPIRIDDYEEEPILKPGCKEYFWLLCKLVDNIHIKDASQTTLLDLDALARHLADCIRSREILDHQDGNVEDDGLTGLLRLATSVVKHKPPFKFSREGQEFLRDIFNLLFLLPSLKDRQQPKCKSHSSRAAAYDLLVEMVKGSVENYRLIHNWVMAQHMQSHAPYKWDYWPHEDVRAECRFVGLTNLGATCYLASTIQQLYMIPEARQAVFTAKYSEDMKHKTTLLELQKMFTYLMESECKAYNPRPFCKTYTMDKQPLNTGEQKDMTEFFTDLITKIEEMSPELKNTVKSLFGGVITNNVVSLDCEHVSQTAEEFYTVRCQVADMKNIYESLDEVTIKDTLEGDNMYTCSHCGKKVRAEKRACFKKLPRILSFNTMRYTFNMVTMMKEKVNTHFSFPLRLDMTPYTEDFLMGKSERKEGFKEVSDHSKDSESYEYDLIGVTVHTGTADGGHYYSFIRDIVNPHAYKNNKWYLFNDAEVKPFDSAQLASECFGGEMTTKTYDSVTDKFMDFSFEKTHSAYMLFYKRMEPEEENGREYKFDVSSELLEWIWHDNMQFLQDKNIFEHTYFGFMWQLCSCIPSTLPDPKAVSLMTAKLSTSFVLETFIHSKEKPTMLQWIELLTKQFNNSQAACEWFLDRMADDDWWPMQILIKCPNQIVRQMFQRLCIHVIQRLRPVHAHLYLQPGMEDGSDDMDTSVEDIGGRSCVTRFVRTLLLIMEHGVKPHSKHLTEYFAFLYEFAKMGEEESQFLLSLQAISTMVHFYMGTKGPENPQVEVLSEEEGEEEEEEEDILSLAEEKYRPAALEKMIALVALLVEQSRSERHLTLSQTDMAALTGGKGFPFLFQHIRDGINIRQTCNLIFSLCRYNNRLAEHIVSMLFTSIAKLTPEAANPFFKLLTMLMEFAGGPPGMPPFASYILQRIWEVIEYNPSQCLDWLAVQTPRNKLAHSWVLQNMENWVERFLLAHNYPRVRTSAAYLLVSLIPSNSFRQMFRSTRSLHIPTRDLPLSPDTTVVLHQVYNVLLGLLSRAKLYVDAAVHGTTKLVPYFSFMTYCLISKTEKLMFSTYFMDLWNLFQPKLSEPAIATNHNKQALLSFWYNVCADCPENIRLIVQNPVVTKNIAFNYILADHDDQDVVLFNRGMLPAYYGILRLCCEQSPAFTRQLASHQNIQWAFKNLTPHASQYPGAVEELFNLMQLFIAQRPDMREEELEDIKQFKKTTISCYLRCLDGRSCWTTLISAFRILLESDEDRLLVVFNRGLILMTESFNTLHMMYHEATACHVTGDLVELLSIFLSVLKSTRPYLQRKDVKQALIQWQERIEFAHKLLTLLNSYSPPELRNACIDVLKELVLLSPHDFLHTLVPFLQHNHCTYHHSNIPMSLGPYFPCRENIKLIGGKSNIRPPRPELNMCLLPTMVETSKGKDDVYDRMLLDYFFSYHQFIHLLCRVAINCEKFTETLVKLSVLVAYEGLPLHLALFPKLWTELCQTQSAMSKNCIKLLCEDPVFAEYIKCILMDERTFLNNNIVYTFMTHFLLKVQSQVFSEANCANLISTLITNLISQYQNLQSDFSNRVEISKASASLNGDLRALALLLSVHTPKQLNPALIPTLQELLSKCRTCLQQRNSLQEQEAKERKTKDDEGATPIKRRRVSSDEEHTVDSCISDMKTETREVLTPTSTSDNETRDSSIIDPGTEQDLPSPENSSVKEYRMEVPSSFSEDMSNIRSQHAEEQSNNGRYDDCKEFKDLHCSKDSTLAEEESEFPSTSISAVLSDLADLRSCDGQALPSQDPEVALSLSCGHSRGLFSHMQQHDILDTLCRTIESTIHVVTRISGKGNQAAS

N#Cc1ccccc1N1CCN(C(=O)CCl)CC1
inactive: [1] -0.549 | [2] -0.232 | [3] -0.312 | [4] 0.399 | [5] -0.61
